Screening data: PubChem, National Center for Advancing Translational Sciences (NCATS)
HPGD inh: qHTS Assay for Inhibitors of HPGD (15-Hydroxyprostaglandin Dehydrogenase) | 15-hydroxyprostaglandin dehydrogenase [NAD(+)] (Homo sapiens), P15428 | purified HPGD, NADH fluorescence kinetic, PGE2 substrate | Potency, µM, for the others: at the top dose activity change, negative = inhibition, hits mostly inhibitors | 150,000 tested, 4.3% active | AID 894, 2007; further: potency means the concentration at half of the fitted maximal effect
Target sequence (P15428 whole entry, looked up): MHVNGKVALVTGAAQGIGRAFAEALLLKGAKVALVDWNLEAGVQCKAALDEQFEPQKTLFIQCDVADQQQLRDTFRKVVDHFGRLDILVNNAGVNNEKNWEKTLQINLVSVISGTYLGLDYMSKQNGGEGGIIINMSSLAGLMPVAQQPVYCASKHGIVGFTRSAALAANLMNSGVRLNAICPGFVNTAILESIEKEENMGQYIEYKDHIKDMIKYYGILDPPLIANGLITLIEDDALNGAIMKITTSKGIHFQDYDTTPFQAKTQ
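NADH formation kinetics: reaction with 30 uM PGE2 and 1 mM NAD+ (final), 20 nM enzyme, Tris-HCl pH 8 with Tween 20, after 15 min compound preincubation at room temperature. Fluorescence change, last versus first of five reads.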
IMPase inh: qHTS Assay for Identifying the Cell-Membrane Permeable IMPase Inhibitors. Inositol monophosphatase 1 (Rattus norvegicus), P97697. CHO-M1 cells, IP1 accumulation, HTRF TR-FRET ratio. inhibition (IP1 accumulation), % at 46.1 µM. 120,000 tested, under 10 active. AID 901, 2007; active means well fitted curve in the direction sought with a large enough effect in the signal ratio, not every such curve was filed as active; inconclusive means small, poorly fitted or top-dose-only effect, or a change in a side signal; inactive means no such curve, though single readings can be large or run the other way; the % refers to the signal ratio;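 further: cells stimulated with carbachol in lithium chloride buffer; plate controls were DMSO basal wells for no effect and reference inhibitor wells for full effect; higher means more IMPase inhibition seen as more IP1 and lower FRET ratio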
Target sequence (P97697 whole entry, looked up): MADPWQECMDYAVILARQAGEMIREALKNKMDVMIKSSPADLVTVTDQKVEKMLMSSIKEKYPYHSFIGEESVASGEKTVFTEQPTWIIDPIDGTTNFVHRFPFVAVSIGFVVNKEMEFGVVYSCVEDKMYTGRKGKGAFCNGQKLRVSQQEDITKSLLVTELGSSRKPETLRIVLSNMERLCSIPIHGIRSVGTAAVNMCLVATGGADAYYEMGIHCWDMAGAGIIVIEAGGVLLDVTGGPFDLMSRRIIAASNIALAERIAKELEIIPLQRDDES
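In this qHTS, compounds (final up to 46 uM) act on CHO-M1 cells that are then activated through the M1 receptor with carbachol, in pH 7.4 buffer containing 50 mM LiCl, for 30 min. IP1 accumulation is quantified by the IP-One immunoassay.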
PNC inhibitor: High Content Assay for Compounds that inhibit the Assembly of the Perinucleolar Compartment; PC3M PTB-GFP, PNC prevalence imaging, 16 h; active compounds read low; activity change (PNC), negative = inhibition, % at 10 µM; AID 2417, 2010; 140,000 tested, 3.1% active;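 active means readout at or below -70, meaning at least 70% loss of cells showing the perinucleolar compartment, a nuclear body marking cancer cells; inconclusive means readout between -30 and a set limit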;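 further: plate controls were DMSO wells for no effect and camptothecin positive control wells for full effect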
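Read-out is percentage of cells bearing a perinucleolar compartment, from automated 20x imaging of fixed, Hoechst-stained PC3M PTB-GFP cells. Cells were seeded 4 h, then exposed 16 h to compound (23 nl of library stock) in duplicate plates.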
12-hLO inh: qHTS Assay for Inhibitors of 12-hLO (12-human lipoxygenase); Polyunsaturated fatty acid lipoxygenase ALOX12 (Homo sapiens), P18054; purified 12-hLO, xylenol orange hydroperoxide absorbance; Potency, µM (series often up to 57.1 µM), for the others: at the highest dose activity change, negative = inhibition, hits mostly inhibitors; 150,000 tested, 0.12% active; active means well fitted curve in the direction sought with a large enough effect; inconclusive means small, poorly fitted or top-dose-only effect, or another doubt; inactive means no such curve, though single readings can be large; an effect the other way counts as inactive or inconclusive; further: potency means the concentration at half of the fitted maximal effect; nearly all actives have a fitted effect of over 55% in size
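150 nM 12hLO, 25 mM Hepes pH 7.0 + 0.01% Triton X-100; cpd preinc 15 min RT; 40 uM arachidonic acid, 30 min RT; Fe-XO 30 min; A573/A405 ratio as read-out.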
IMPase Li cell: qHTS Assay for Identifying the Cell-Membrane Permeable IMPase Inhibitors: Potentiation with Lithium | 210,000 tested, 0.35% active | Potency, µM (top dose mostly 59.4 µM), inactives show top-dose activity, negative = IMPase inhibition, actives largely listed as inhibitors | CHO-M1 cells, IP1 TR-FRET (IP-One), carbachol + lithium | AID 1457, 2008; active means well fitted curve in the direction sought with a large enough effect; inconclusive means small, poorly fitted or top-dose-only effect, or another doubt; inactive means no such curve, though single readings can be large; an effect the other way counts as inactive or inconclusive;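 further: IP1 builds up when IMPase is blocked and the TR-FRET signal falls; potency means the concentration at half of the fitted maximal effect; plate controls were basal vehicle for no effect and high inhibitor control for full effect; nearly all actives have a fitted effect of over 50% in size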
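Readout is a homogeneous TR-FRET IP1 immunoassay (Ex 320, Em 665 and 620), where raised cytosolic IP1 lowers signal. Cells were CHO-M1 treated 30 min at 37C with test compounds plus a little lithium; AC50 values came from Hill-equation fitting.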
ALDH1A1 block: qHTS Assay for Inhibitors of Aldehyde Dehydrogenase 1 (ALDH1A1) | Purified ALDH1A1, NADH fluorescence, propionaldehyde substrate | Potency, µM (highest dose often 75.3 µM), without a hit: at the top dose activity, negative = inhibition, usual class: inhibitors | 220,000 tested, 7.3% active | AID 1030, 2008;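 further: potency means the concentration at half of the fitted maximal effect; plate controls were no enzyme wells and a reference inhibitor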
Numbers without * were called inactive; u = inconclusive; x = no result given; [ ] = another dose, or the depositor's remark. A selection: hits, their analogues and other compounds. The true share with any hit is near 11%. Unless noted, the call rests on the fitted dose curve; in most records, active means well fitted inhibition curve with a large enough effect (not every such curve was filed as active); inconclusive means small, poorly fitted or top-dose-only effect, or another doubt; inactive means no such curve, though single readings can be large or run the other way. Unless noted, on the % scale 0 is the no-effect control and ±100 the full control effect.

SMILES	HPGD inh	IMPase inh	PNC inhibitor	12-hLO inh	IMPase Li cell	ALDH1A1 block
Cc1n[nH]c(C)c1C(=O)CC1(O)C(=O)N(Cc2ccccc2)c2ccc(Br)cc21 (configuration not stated)	-12%	9	u	11%	25%[38.3 µM]	10µM*
O=c1cc(O)c2sc3nc(-c4cccnc4)cc(C(F)(F)F)c3c2[nH]1	u	x	14	-7%	-15%	8.9µM*
CC(Sc1ccc2ccccc2n1)C(=O)O (configuration not stated)	u	u	2	-7%	8.9µM*	u
Clc1ccc(-c2nnc(-c3ccco3)nc2N2CCCCC2)cc1	u	x	u	-7%	7%	2.2µM*
C=CCOC(=O)C(=O)/C=C/c1coc2ccccc2c1=O	x	x	x	x	-10%	32µM*
N#Cc1ccc(N2C(=O)[C@@H]3C(C(=O)c4ccc5ccccc5n4)=NN[C@@H]3C2=O)cc1	-20%	4	31	-2%	12%	7.9µM*
CCN=C1S/C(=C\c2cc(OCC)c(O)cc2Br)C(=O)N1CC	-16%	x	u	-6%	7%	0.89µM*
CCOC(=O)CSc1nnc(-c2ccccc2NC(=O)c2ccccc2)o1	-23%	2	u	-5%	11µM*	u
O=S(=O)(NC1CCN(Cc2ccccc2)CC1)c1ccc2ccccc2c1	x	x	x	x	28%	22µM*
CCCc1nc2c(sc3nc4c(cc32)COC(C)(C)C4)c(=O)n1Cc1ccco1	u	11	u	-3%	-2%[38.3 µM]	0.89µM*
CN1C(=O)/C(=C/c2ccccc2OCc2ccc(C(=O)O)cc2)NC1=S	x	x	x	x	18%	3%
O=C(NC1CCCCC1)C(c1ccc2ncccc2c1)N(Cc1ccccc1)C(=O)c1cccs1 (configuration not stated)	-5%	4	38	-1%	0%	u
Cc1nnc(SCc2ccc(F)cc2)s1	-10%	0	u	-3%	-3%[38.3 µM]	4%
N#CCCn1c(=O)c(-c2ccc(Cl)cc2)nc2cnc(N3CCNCC3)nc21	x	x	x	x	4%	u
Cc1ccc(S(=O)(=O)NCCSc2nnnn2-c2cc(C)ccc2C)cc1	-5%	5	-21	-26%	3%[38.3 µM]	0.89µM*
CCCCOC(=O)/C(=C/c1cn(C)c2ccccc12)NC(=O)c1ccc(OC)cc1	-1%	x	-93*	4%	-2%	7%
CCS(=O)(=O)Nc1cccc(C2=NN(S(=O)(=O)c3ccc(C)cc3)C(c3cccs3)C2)c1 (configuration not stated)	-21%	x	42	-6%	4%	5µM*
COC(=O)c1cc(C(=O)c2cc(Cl)ccc2O)coc1=N	x	x	x	x	-8%	u
Cc1nc(N2C(=O)c3oc4ccccc4c(=O)c3C2c2ccccc2F)sc1C (configuration not stated)	x	-1	x	x	x	x
O=C1C=C(Nc2ccc(Cl)cc2)CC(c2ccc(Cl)cc2)C1 (configuration not stated)	32µM*	11	4	-1%	21%[38.3 µM]	-7%
CCC(C)(C#CCN1CCCCC1)OC(C)=O (configuration not stated)	x	x	x	x	0%	12%
Cn1c(=O)n2n(c1=O)[C@H]1[C@H](O)[C@H]3O[C@@H]3/C(=N/OCc3ccccc3)[C@@H]1CC2	x	x	x	x	x	12%[13.5 µM]
CC(O)CNC(=O)c1ccc(-c2nn(C)c(=O)c3ccccc23)cc1 (configuration not stated)	28µM*	-8	-15	-1%	20%[38.3 µM]	14%
O=C(O)Cn1c(SCc2ccccc2)nc2ccccc21	-5%	-6	u	-1%	14%[38.3 µM]	8%
CCOC(=O)N1CCN(C(=O)c2oc(=O)c3ccccc3c2-c2ccc(C)cc2)CC1	-8%	0	u	7%	21%[38.3 µM]	0.014µM*
SMILES	HPGD inh	IMPase inh	PNC inhibitor	12-hLO inh	IMPase Li cell	ALDH1A1 block
CC1CCCCN1C(=O)C1CC(c2ccc(F)cc2)=NO1 (configuration not stated)	x	0	u	-6%	x	0.32µM*
COc1ccccc1NC(c1ccc(Cl)cc1)c1nnc(-c2cccc(F)c2)o1 (configuration not stated)	x	-1	x	x	x	x
CC(C)CN1CCN(Cc2cccn2-c2cccnc2)CC1CCO (configuration not stated)	x	x	x	x	7%	3.5µM*
COc1ccc(C(=O)C2CCCN(C(=O)c3cc(C)nc(C)n3)C2)cc1OC (configuration not stated)	x	x	x	x	7%	u
Cc1cc(C)cc(-n2c(O)c(C=NC3CCS(=O)(=O)C3)c3ccccc3c2=O)c1 (configuration not stated)	-14%	-1	-9	8%	-5%[38.3 µM]	-4%
Cc1nc(N)sc1-c1csc(Nc2ccccc2)n1	-8%	-1	-14	-5%	4%[38.3 µM]	18µM*
O=C(CCCSc1ccccc1)Nc1nc(-c2ccco2)c(-c2ccco2)s1	u	x	-24	-15%	8%	u
CC(=O)c1c(C)[nH]c(C(=O)N2CCN(c3ncccn3)CC2)c1C	-16%	5	-10	10%	-1%[38.3 µM]	12%
COc1ccc(Nc2nc3ccccc3n3c(N)nnc23)cc1	x	-7	x	x	x	x
Cc1cccc(NC(=O)COC(=O)c2cc3ccccc3oc2=O)c1	x	x	x	x	0%	-2%
O=C(CCCCCCN1C(=O)c2ccccc2C1=O)Nc1nccs1	7.9µM*	13	176	5%	4%	-8%
CC(C)CN=Cc1c(O)c([N+](=O)[O-])cc2oc3c(c12)CCCC3	-15%	5	0	-5%	12%	28µM*
CCCn1c(C)nc2c(NCCCN3CCCCC3C)nc(C)nc21 (configuration not stated)	-6%	x	x	2%	4%	5%
COCCn1c(=O)c(-c2cccc(C#N)c2)nc2cnc(OCc3ccccc3)nc21	x	x	x	x	24%	u
C[C@@H](CN(C)C)CN1c2ccccc2CCc2ccccc21	-4%	18[20.6 µM]	x	14%[25.6 µM]	25%	8%[20.9 µM]
CN1CCN(C2CCCCCC2)CC1	-4%	4	-119*	1%	6%	11%
CC(C)=CCC/C(C)=C/CO/N=C1/C[C@@H](O)[C@@H](O)[C@@H]2[C@@H]3C(=O)N([C@@H](C)c4ccccc4)C(=O)[C@H]3CC[C@H]12	x	x	x	x	x	2%[13.5 µM]
O=C(CN1CCN(S(=O)(=O)c2ccc(Br)cc2)CC1)Nc1ccc(F)cc1	4%	22	u	-12%	5%	32µM*
COC(=O)C1=C(C)N(Cc2ccccc2)C2=C(C(=O)c3ccccc3)C(c3ccccc3)[C@@](O)(C(=O)OC)C(=O)N2C1c1ccccc1 (some centres not stated)	x	x	x	x	x	-1%[13.5 µM]
Cn1cccc1C(=O)N1CCC[C@@]2(CCN(C(=O)Nc3cccc(C#N)c3)C2)C1	-12%	x	x	1%	1%	-12%
